# This excerpt belongs to a sample that is enriched for hits.
# RMI-FANCM inh = blocks RMI1/RMI2 complex binding to FANCM MM2 peptide | Fluorescence polarization, RMI core complex with F-MM2 peptide; active compounds read low | FP signal (polarization) at 33 µM | 70,000 tested, 0.58% active | AID 1159607; in the data active means FP signal below about 40
# * hit, by the source's call; ! = not confirmed by another sample.
SMILES,RMI-FANCM inh
CCCCOc1ccc(C(=O)NCCc2ccc3c(c2)CCCN3C)cc1,65
Cc1ccc(NCc2cc3cc4c(cc3n(CC(=O)Nc3cccc(F)c3)c2=O)OCCO4)cc1,57
CCN1CCCc2cc(CCNC(=O)c3ccc(OC(C)C)cc3)ccc21,20*
O=C(c1ccccc1)c1ccc2c3c(cccc13)CC2,62
O=C(Nc1ccc(S(=O)(=O)N2CCOCC2)cc1)c1cc2cc(Cl)cc(Cl)c2oc1=O,68
COc1ccc(-c2cc(-c3ccc(C)c(C)c3)nc3sc(C(N)=O)c(N)c23)cc1,123
COc1cc2c(cc1OC)CN(C(=O)CSc1nnc3scc(-c4ccc(Cl)cc4)n13)CC2,64
O=C(NCC12CC3CC(CC(C3)C1)C2)N1CCCCC1,60
CC(O)=c1c(=O)nc2ccc(Cl)c3c2=c1c1ccccc1c3=O,-21*
CS(=O)(=O)c1cccc(C(=O)Nc2nnc(CCS(=O)(=O)c3ccccc3)o2)c1,52
N#C/C(=C\c1ccc([N+](=O)[O-])cc1)c1nc2ccccc2[nH]1,57
Cc1ccc(C=Nc2sc(C)c(C)c2C#N)s1,62
O=C(NCCC1=CCCCC1)C(=O)Nc1ccc(F)c(F)c1,70
N#CC12CC3CC(CC(C3)C1)C2,57
O=S(=O)(c1ccc(-c2nc(-c3ccc(Cl)cc3)cs2)cc1)N1CCOCC1,50
CN1CCc2c(sc3nc(NC(=O)c4ccc(OC(F)(F)F)cc4)sc(=O)c23)C1,60
CCC(C)n1c(=O)c2ccccc2n(Cc2nc(-c3cccc(Br)c3)no2)c1=O (centres undefined),100
O=C(NCCS(=O)(=O)N1CCc2ccccc2C1)C1CC(=O)N(c2ccccc2)C1 (centres undefined),56
COC(=O)c1ccc(CSc2nc(=O)n3ccc(C)cc3n2)o1,48
CN1CCN(C(CNC(=O)C(=O)NCC2CCCO2)c2ccc3c(c2)CCCN3C)CC1 (centres undefined),55
O=C(OCc1nc2ccccc2s1)c1nc2ccccc2s1,62
Cc1nn(C)c(=O)c2noc(/C=C/c3ccc(C(F)(F)F)cc3)c12,57
CCNc1nc(SCC(=O)NC(=O)NCc2ccccc2)nc2sc3c(c12)CCN(C)C3,5
Cc1ccc(C2CC(c3cccs3)=NN2C(=O)CSc2nc(=O)n3ccc(C)cc3n2)cc1 (centres undefined),88
CN(C)c1ccc(C(CNC(=O)C(=O)Nc2cccc(Cl)c2)N2CCCC2)cc1 (centres undefined),65
SMILES,RMI-FANCM inh
COCC(=O)NCCOc1ccc2nnc(-c3ccccc3)n2n1,26*
O=C(Nc1ccc([N+](=O)[O-])cc1)c1oc2ccccc2c1NC(=O)c1cc2ccccc2oc1=O,70
O=C(CC1S/C(=N\N=C2CCCCC2)NC1=O)Nc1ccc([N+](=O)[O-])cc1 (centres undefined),60
CCOC(=O)c1cc2cc(Cl)ccc2o1,53
CC1CC(C)CN(S(=O)(=O)c2ccc(C(=O)Nc3ccc(Br)cc3C(=O)c3ccccc3)cc2)C1 (centres undefined),67
O=S(=O)(Nc1cc(Br)c(O)c2ccccc12)c1ccc2ccccc2c1,29*
Cc1ccc2nc(C)c(NC(=O)Cc3cccs3)c(=O)n2c1,28*
O=S(=O)(O)c1nc2ccccc2o1,61
CSc1sc(C#N)c(C)c1-c1ccn(C(=O)c2ccc(Cl)cc2)n1,59
O=C1OC(=O)c2c(Oc3ccccc3)cc3c4c(c(Oc5ccccc5)cc1c24)C(=O)OC3=O,30*
CC(C)c1cc(=O)[nH]c(-n2nc(-c3cccs3)cc2NC(=O)c2cccs2)n1,75
CCOC(=O)c1c(C)[nH]c(C(=O)CSc2ccc(Cl)cc2)c1C,71
NNC(=O)c1nn(-c2ccccc2)c(=O)c2c(N)scc12,24*
CS(=O)(=O)Nc1ccc(Oc2c(C#N)cccc2C#N)cc1,54
COC(=O)c1ccccc1NS(=O)(=O)c1cc(S(=O)(=O)Nc2ccccc2C(=O)OC)c2cccc3c2c1NC3=O,30*
CC(C(=O)O)N1C(=O)/C(=C/C=C/c2ccco2)SC1=S (centres undefined),82
Cc1[nH]n(C)c(=O)c1N=Nc1ccc2c(c1)COCO2,49
C[C@H](CCC(=O)O)[C@H]1CC[C@H]2[C@@H]3[C@H](O)C[C@@H]4C[C@H](O)CC[C@]4(C)[C@H]3CC[C@]12C,42
CCOC(=O)C(=O)Nc1cc(C)nn1-c1nc(C)c(C)c(=O)[nH]1,69
Fc1ccc2nc(Nc3nnc(-c4cccs4)o3)sc2c1,84
O=C(CN1C(=O)/C(=C/c2ccco2)SC1=S)Nc1ccc(C(=O)O)cc1,64
CCOC(=O)c1c(N=Cc2ccc(N(CC)CC)cc2O)sc2c1CCCC2,80
Cc1csc2ncc(C(=O)Nc3ccc(Br)cc3F)c(=O)n12,100
Cc1cc(NC(=O)c2ccc(Cl)s2)n(C(C)C)n1,69
O=C(NNC(=O)c1cccn(Cc2ccc(Cl)c(Cl)c2)c1=O)c1cccc(F)c1,62
SMILES,RMI-FANCM inh
COC(=O)c1sc2ccccc2c1NC(=S)NC(=O)c1ccc(Cl)cc1,63
COc1ccc(C(N=C=S)=NCS(=O)(=O)c2ccc(C)cc2)cc1,61
Oc1ccc(-c2[nH]ncc2Oc2ccccc2)c(O)c1O,31*
Cc1cc2c3c(c1)c(O)c(-c1ccccc1)c(=O)n3CCC2,62
O=C(NN1C(=O)/C(=C\C=C\c2ccco2)SC1=S)c1ccc([N+](=O)[O-])cc1,21*
O=C(Nc1nc2c(s1)Cc1ccccc1-2)c1nc2ccccc2s1,-62*
Cc1nc2ccccc2nc1C,53
C=Cc1ccc(CSc2nccn3nc(-c4ccc(OC)cc4)cc23)cc1,70
COc1ccc(Cl)cc1S(=O)(=O)N1CCN(c2ccc(-c3ccccc3)nn2)CC1,74
Cc1onc(-c2ccccc2)c1C(=O)NCCNC(=O)c1c(-c2ccccc2)noc1C,-22*
N#CC(C#N)=C(N=C(c1ccccc1)c1ccccc1)C(F)(F)F,52
Cc1cc(-c2nnc(NC(=O)c3cc4cc([N+](=O)[O-])ccc4s3)o2)n(C)n1,68
O=C(Nc1ccc2c(c1)CCCN2C(=O)c1ccco1)c1cccc(C(F)(F)F)c1,55
O=C(O)/C=C\C(=O)Nc1cccc2ccccc12,-3*
Cc1c(S(=O)(=O)CCNC(=O)Nc2ccccc2Cl)c2ccccc2n1C,54
CCNc1[nH]c(=S)nc2sc3c(c12)CCN(C)C3,-15*
Cc1ccc(/C=N\NC(=O)c2cc([N+](=O)[O-])cc([N+](=O)[O-])c2)cc1,61
O=c1c2cc(N3CCOCC3)ccc2[nH]c(=S)n1Cc1ccccc1,67
CCOc1cc(C(=O)Nc2nc3ccc(C(=O)OC)cc3s2)cc(OCC)c1OCC,64
CCC(=O)c1ccc(OCC(O)CNC2CCCCCC2)cc1 (centres undefined),63
CSc1ncc(-c2ccc(Cl)cc2)n1C,57
CCCCC(Oc1coc(CN2CCN(c3ccccc3F)CC2)cc1=O)C(=O)O (centres undefined),54
Cc1cc(NS(=O)(=O)c2ccc(NC(=O)CCN3C(=O)c4ccccc4C3=O)cc2)nc(C)n1,60
O=C(COc1ccccc1)N(Cc1ccccn1)c1nc2ccc(Cl)cc2s1,55
CN1c2ccccc2C(=O)/C(=N/Nc2ccccc2Cl)S1(=O)=O,-6*
SMILES,RMI-FANCM inh
COc1ccc(-c2c3c(nc4sc(C(=O)Nc5ccc(F)cc5)c(N)c24)CC(C)(C)CC3=O)cc1,70
CC(=O)c1ccc(NC(=O)CSc2nnc(Cc3ccccc3)c(=O)[nH]2)cc1,55
O=c1[nH]c2c(s1)C1c3ccccc3OCC1CS2 (centres undefined),-9
Cc1csc2nc(-c3cccc(NC(=O)c4cc(Cl)ccc4[N+](=O)[O-])c3)cn12,67
COc1ccc(-c2cc(C(=O)N3CCN(C)CC3)c3c(C)nn(C4CCS(=O)(=O)C4)c3n2)cc1 (centres undefined),68
COc1cc(C(=O)NCCOc2ccc(F)cc2)c([N+](=O)[O-])cc1OC,60

# Source: PubChem BioAssay (Small Molecule Screening Facility, UW Madison)
